{"source": "PubChem BioAssay (Tox21)", "note": "Records with an inconclusive call do not appear. The source made the active and inactive calls. Calls follow the shape of the full dose curve. % is scaled to controls: 0 for no effect and ±100 for the full control effect.", "data": [{"target": "Acetylcholinesterase (Homo sapiens) (UniProt P22303)", "sequence (P22303 whole entry, looked up)": "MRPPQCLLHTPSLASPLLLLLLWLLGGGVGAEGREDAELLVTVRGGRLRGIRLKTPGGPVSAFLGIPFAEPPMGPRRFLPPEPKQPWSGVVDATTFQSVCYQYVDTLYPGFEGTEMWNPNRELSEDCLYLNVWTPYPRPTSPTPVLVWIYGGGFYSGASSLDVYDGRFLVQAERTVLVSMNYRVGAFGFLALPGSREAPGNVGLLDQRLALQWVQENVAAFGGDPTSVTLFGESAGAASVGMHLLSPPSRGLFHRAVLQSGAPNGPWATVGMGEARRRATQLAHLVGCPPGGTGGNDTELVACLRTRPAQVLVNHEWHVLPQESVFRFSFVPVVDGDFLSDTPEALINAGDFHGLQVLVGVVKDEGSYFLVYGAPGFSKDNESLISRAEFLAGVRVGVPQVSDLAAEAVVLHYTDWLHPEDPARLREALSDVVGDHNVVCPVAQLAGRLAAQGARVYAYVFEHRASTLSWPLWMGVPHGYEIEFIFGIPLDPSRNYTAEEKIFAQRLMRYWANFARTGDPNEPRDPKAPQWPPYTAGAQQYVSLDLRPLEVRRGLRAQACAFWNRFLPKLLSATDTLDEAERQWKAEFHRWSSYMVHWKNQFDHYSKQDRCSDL", "experiment": "Acetylcholinesterase (AChE) small molecule antagonists: enzyme-based qHTS assay (AID 1347397); also: nearly all actives have a fitted effect of over 55% in size", "conditions": "Potency: AChE enzyme activity inhibition; outcome: AChE enzyme activity inhibition; series mostly up to 115 µM; activity change, negative = inhibition: at the top concentration", "in_short": "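rhAChE 50 mU/mL (dispensed) + cpd or DMSO, 30 min RT; add DTNB/acetylthiocholine cocktail, 10 min RT; colorimetric thiocholine readout. qHTS, 1536-well format.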", "values": [{"smiles": "NS(=O)(=O)c1cc2c(cc1Cl)NC(CC1CCCC1)NS2(=O)=O", "note": "(centres undefined)", "activity change, negative = inhibition": "-4.28% [at 53 µM] (inactive)"}, {"smiles": "COc1cc2ncnc(Nc3ccc(F)c(Cl)c3)c2cc1OCCCN1CCOCC1", "activity change, negative = inhibition": "-0.139% [at 53 µM] (inactive)"}, {"smiles": "Cc1cc(-c2ccc(N=Nc3cc(S(=O)(=O)O)c4ccccc4c3N)c(C)c2)ccc1N=Nc1cc(S(=O)(=O)O)c2ccccc2c1N", "activity change, negative = inhibition": "-2.44% (inactive)"}, {"smiles": "CCO[Si](CCCSSSSCCC[Si](OCC)(OCC)OCC)(OCC)OCC", "activity change, negative = inhibition": "-2.56% (inactive)"}, {"smiles": "CCCC[P+](C)(CCCC)CCCC", "activity change, negative = inhibition": "-11.7% (inactive)"}, {"smiles": "O=C(CCCN1CCN(c2ccccn2)CC1)c1ccc(F)cc1", "activity change, negative = inhibition": "-0.54% [at 53 µM] (inactive)"}, {"smiles": "NS(=O)(=O)c1cc2c(cc1C(F)(F)F)NCNS2(=O)=O", "activity change, negative = inhibition": "-7.91% [at 53 µM] (inactive)"}, {"smiles": "CC(C)C[C@@H]1[C@H](c2ccccc2)OC(=O)N1CCCN1CCCCCC1", "activity change, negative = inhibition": "-6.25% [at 53 µM] (inactive)"}, {"smiles": "Nc1ccc(Oc2ccc(N)c(N)c2)cc1", "activity change, negative = inhibition": "-2.92% (inactive)"}, {"smiles": "O=C1CC2(CCCC2)CC(=O)N1", "activity change, negative = inhibition": "-0.152% [at 53 µM] (inactive)"}, {"smiles": "OCc1c[nH]c2ccccc12", "activity change, negative = inhibition": "4.72% (inactive)"}, {"smiles": "O=C1CC2(CCCC2)CC(=O)N1CCCCN1CCN(c2ncccn2)CC1", "Potency": "inactive"}, {"smiles": "CO/N=C1\\CN(c2nc3c(cc2F)c(=O)c(C(=O)O)cn3C2CC2)CC1CN", "note": "(centres undefined)", "outcome": "inactive"}, {"smiles": "CCOC(=O)Nc1ccc(NCc2ccc(F)cc2)nc1N", "activity change, negative = inhibition": "2.3% [at 53 µM] (inactive)"}, {"smiles": "Clc1cc(Cl)cc(Cl)c1", "activity change, negative = inhibition": "-1.78% (inactive)"}, {"smiles": "CNCc1cc(F)ccc1Oc1ccc(Cl)c(Cl)c1", "activity change, negative = inhibition": "0.459% (inactive)"}, {"smiles": "C[C@@H]1CCC[C@H](C)N1CCCC(O)(c1ccccc1)c1ccccn1", "note": "(some centres undefined)", "activity change, negative = inhibition": "-2.51% [at 53 µM] (inactive)"}, {"smiles": "Cc1cc(=O)c2c(O)c3c(O)cc(=O)c4c3c3c(cc(O)c1c23)C(C)(C)C=4O", "activity change, negative = inhibition": "2.31% [at 23.6 µM] (inactive)"}]}, {"target": "Acetylcholinesterase (Homo sapiens) (UniProt P22303)", "experiment": "Acetylcholinesterase (AChE) small molecule antagonists: fluorescence cell-based qHTS assay (AID 1347398); also: nearly all actives have a fitted effect of over 50% in size; also: potency is read from the fitted curve at half-maximal effect", "conditions": "SH-SY5Y cells; Potency: AChE activity; outcome: AChE activity; series mostly up to 115 µM; activity change, negative = inhibition: at the top concentration", "in_short": "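Read-out is Thiolite Green fluorescence at Ex/Em = 490/520 nm, formed by reaction with thiocholine released when cellular AChE in SH-SY5Y cells hydrolyzes acetylthiocholine. Compounds were preincubated 30 min at 37 C before substrate.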", "values": [{"smiles": "CCCCCCCCCCCCCCCCCC[N+](C)(C)Cc1ccccc1", "Potency": "71.7 µM (active)"}, {"smiles": "S=c1[nH]c2ccccc2s1", "activity change, negative = inhibition": "-2.34% (inactive)"}, {"smiles": "Nc1ccc(F)c([N+](=O)[O-])c1", "activity change, negative = inhibition": "1.1% (inactive)"}, {"smiles": "CC1=CCC2C(C1)C2(C)C", "note": "(centres undefined)", "activity change, negative = inhibition": "-5.14% (inactive)"}, {"smiles": "CCOC(=O)[C@H](CCc1ccccc1)N[C@H]1CS[C@H](c2cccs2)CN(CC(=O)O)C1=O", "activity change, negative = inhibition": "14.8% [at 53.7 µM] (inactive)"}, {"smiles": "O=C1c2ccccc2S(=O)(=O)N1CCCCN1CCN(c2ncccn2)CC1", "activity change, negative = inhibition": "-27% [at 53.7 µM] (inactive)"}, {"smiles": "N#CC1(N)CCCCC1", "activity change, negative = inhibition": "6.58% (inactive)"}, {"smiles": "Cc1ccccc1C", "activity change, negative = inhibition": "0.802% (inactive)"}, {"smiles": "CCO[Si](CCCSSSSCCC[Si](OCC)(OCC)OCC)(OCC)OCC", "activity change, negative = inhibition": "-15.4% (inactive)"}, {"smiles": "O=C1CC2(CCCC2)CC(=O)N1", "activity change, negative = inhibition": "1.22% [at 53.7 µM] (inactive)"}, {"smiles": "Clc1cc(Cl)cc(Cl)c1", "activity change, negative = inhibition": "2.55% (inactive)"}, {"smiles": "CNCc1cc(F)ccc1Oc1ccc(Cl)c(Cl)c1", "activity change, negative = inhibition": "-14.5% (inactive)"}]}, {"target": "Acetylcholinesterase (Homo sapiens) (UniProt P22303)", "experiment": "Acetylcholinesterase (AChE) small molecule antagonists: enzyme-based qHTS assay with human liver microsomes (AID 1347399); also: nearly all actives have a fitted effect of over 60% in size", "conditions": "Potency: qHTS inhibition; outcome: qHTS inhibition; series mostly up to 115 µM; activity change, negative = inhibition: at the top concentration", "in_short": "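Recombinant human AChE (50 mU/mL in the enzyme mix) and human liver microsomes (0.25 mg/mL final) were preincubated with compound and NADPH (0.25 mg/mL final) for 30 min at 37 C. Acetylthiocholine/DTNB was then added; thiocholine was read colorimetrically after 10 min at room temperature.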", "values": [{"smiles": "CN1CCC(=C2c3ccccc3CCc3sccc32)CC1", "activity change, negative = inhibition": "0.153% [at 53 µM] (inactive)"}, {"smiles": "CCCCCCCCCCCCCCCCCC[N+](C)(C)Cc1ccccc1", "activity change, negative = inhibition": "3.97% (inactive)"}, {"smiles": "CCCCCCCCCCCCCCN(CCO)CCO", "activity change, negative = inhibition": "0.76% (inactive)"}, {"smiles": "Cc1cc(=O)oc2cc(N(C)C)ccc12", "activity change, negative = inhibition": "6.03% (inactive)"}, {"smiles": "O=S(=O)(O)c1cc(S(=O)(=O)O)c2ccc3c(S(=O)(=O)O)cc(S(=O)(=O)O)c4ccc1c2c43", "activity change, negative = inhibition": "2.76% [at 23.6 µM] (inactive)"}, {"smiles": "CCOC(=O)CC#N", "activity change, negative = inhibition": "-1.71% (inactive)"}, {"smiles": "S=c1[nH]c2ccccc2s1", "activity change, negative = inhibition": "-4.8% (inactive)"}, {"smiles": "COCCOc1cc2cc(C(=O)NC3CCN(C(C)C)CC3)n(CC(=O)Nc3ccc(Cl)cn3)c2cn1", "activity change, negative = inhibition": "0.676% (inactive)"}, {"smiles": "CN1CCCCC1CCN1c2ccccc2Sc2ccc(S(C)=O)cc21", "note": "(centres undefined)", "activity change, negative = inhibition": "-1.1% [at 53 µM] (inactive)"}, {"smiles": "NC1(c2ccc(-c3nc4ccn5c(=O)[nH]nc5c4cc3-c3ccccc3)cc2)CCC1", "activity change, negative = inhibition": "-1.98% [at 53 µM] (inactive)"}, {"smiles": "COc1ccc(-n2nc(C(F)F)cc2-c2ccc(S(C)=O)cc2)cc1", "note": "(centres undefined)", "activity change, negative = inhibition": "-1.31% (inactive)"}, {"smiles": "Clc1ccc2c(c1)CCc1cccnc1C2=C1CCNCC1", "activity change, negative = inhibition": "0.724% [at 53 µM] (inactive)"}, {"smiles": "Nc1ccc(F)c([N+](=O)[O-])c1", "activity change, negative = inhibition": "0.569% (inactive)"}, {"smiles": "c1ccc2c(c1)CCCC2C1=NCCN1", "note": "(centres undefined)", "activity change, negative = inhibition": "-2.35% [at 53 µM] (inactive)"}, {"smiles": "CC1=CCC2C(C1)C2(C)C", "note": "(centres undefined)", "activity change, negative = inhibition": "-0.9% (inactive)"}, {"smiles": "CCOC(=O)[C@H](CCc1ccccc1)N[C@H]1CS[C@H](c2cccs2)CN(CC(=O)O)C1=O", "activity change, negative = inhibition": "-0.213% [at 53 µM] (inactive)"}, {"smiles": "O=C1c2ccccc2S(=O)(=O)N1CCCCN1CCN(c2ncccn2)CC1", "activity change, negative = inhibition": "-1.09% [at 53 µM] (inactive)"}, {"smiles": "N#CC1(N)CCCCC1", "activity change, negative = inhibition": "-1.08% (inactive)"}, {"smiles": "Cc1ccccc1C", "activity change, negative = inhibition": "-0.661% (inactive)"}, {"smiles": "CCC(C)(C)C1CCC(=O)CC1", "activity change, negative = inhibition": "-1.48% (inactive)"}, {"smiles": "O=C(OCC(O)CO)c1ccccc1Nc1ccnc2cc(Cl)ccc12", "note": "(centres undefined)", "activity change, negative = inhibition": "-2.66% [at 53 µM] (inactive)"}, {"smiles": "NS(=O)(=O)c1cc2c(cc1Cl)NC(CC1CCCC1)NS2(=O)=O", "note": "(centres undefined)", "activity change, negative = inhibition": "1.02% [at 53 µM] (inactive)"}, {"smiles": "COc1cc2ncnc(Nc3ccc(F)c(Cl)c3)c2cc1OCCCN1CCOCC1", "activity change, negative = inhibition": "-0.275% [at 53 µM] (inactive)"}, {"smiles": "Cc1cc(-c2ccc(N=Nc3cc(S(=O)(=O)O)c4ccccc4c3N)c(C)c2)ccc1N=Nc1cc(S(=O)(=O)O)c2ccccc2c1N", "activity change, negative = inhibition": "0.504% (inactive)"}, {"smiles": "CCO[Si](CCCSSSSCCC[Si](OCC)(OCC)OCC)(OCC)OCC", "activity change, negative = inhibition": "2.41% (inactive)"}, {"smiles": "CCCC[P+](C)(CCCC)CCCC", "activity change, negative = inhibition": "0.171% (inactive)"}, {"smiles": "O=C(CCCN1CCN(c2ccccn2)CC1)c1ccc(F)cc1", "activity change, negative = inhibition": "-3.39% [at 53 µM] (inactive)"}, {"smiles": "NS(=O)(=O)c1cc2c(cc1C(F)(F)F)NCNS2(=O)=O", "activity change, negative = inhibition": "-1.85% [at 53 µM] (inactive)"}, {"smiles": "CC(C)C[C@@H]1[C@H](c2ccccc2)OC(=O)N1CCCN1CCCCCC1", "activity change, negative = inhibition": "0.837% [at 53 µM] (inactive)"}, {"smiles": "Nc1ccc(Oc2ccc(N)c(N)c2)cc1", "activity change, negative = inhibition": "3.88% (inactive)"}, {"smiles": "O=C1CC2(CCCC2)CC(=O)N1", "activity change, negative = inhibition": "1.32% [at 53 µM] (inactive)"}, {"smiles": "OCc1c[nH]c2ccccc12", "activity change, negative = inhibition": "-4.86% (inactive)"}, {"smiles": "O=C1CC2(CCCC2)CC(=O)N1CCCCN1CCN(c2ncccn2)CC1", "Potency": "inactive"}, {"smiles": "CO/N=C1\\CN(c2nc3c(cc2F)c(=O)c(C(=O)O)cn3C2CC2)CC1CN", "note": "(centres undefined)", "outcome": "inactive"}, {"smiles": "CCOC(=O)Nc1ccc(NCc2ccc(F)cc2)nc1N", "activity change, negative = inhibition": "2.94% [at 53 µM] (inactive)"}, {"smiles": "Clc1cc(Cl)cc(Cl)c1", "activity change, negative = inhibition": "-0.665% (inactive)"}, {"smiles": "CNCc1cc(F)ccc1Oc1ccc(Cl)c(Cl)c1", "activity change, negative = inhibition": "-0.466% (inactive)"}, {"smiles": "C[C@@H]1CCC[C@H](C)N1CCCC(O)(c1ccccc1)c1ccccn1", "note": "(some centres undefined)", "activity change, negative = inhibition": "0.84% [at 53 µM] (inactive)"}, {"smiles": "Cc1cc(=O)c2c(O)c3c(O)cc(=O)c4c3c3c(cc(O)c1c23)C(C)(C)C=4O", "activity change, negative = inhibition": "0.168% [at 23.6 µM] (inactive)"}]}]}
